{"source": "the supplement of paper PMC8975748", "note": "Counter-ions that a name gives are not always drawn.", "data": [{"tested_on": "Saccharomyces cerevisiae BY4741 SeMeCo community", "test": "z-score of subpopulation abundance vs DMSO median, subpopulation auxotrophic for L; higher = larger share of this subpopulation than in DMSO controls", "settings": "10 µM; 24 h; SM minimal medium; subpopulation (auxotrophy): L", "method": "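Fluorescent four-plasmid SeMeCo (self-establishing metabolically cooperating S. cerevisiae BY4741 community; plasmids pH-mRuby2, pL-mWasabi, pU-eCFP, pM-TagRFP657) was grown 24 h in minimal SM medium with each Selleck FDA-approved drug at 10 µM in 384-well plates. Cells were fixed and imaged by high-content confocal microscopy. For each auxotrophic subpopulation (and the prototroph), a z-score gives the deviation from the DMSO vehicle-control population median.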", "values": [{"smiles": "Nc1ccc(S(=O)(=O)Nc2ncccn2)cc1", "note": "[Sodium sulfadiazine]", "z-score of subpopulation abundance": 0.56}, {"smiles": "OCc1ccccc1O[C@@H]1O[C@H](CO)[C@@H](O)[C@H](O)[C@H]1O", "note": "[Salicin]", "z-score of subpopulation abundance": 0.38}, {"smiles": "COc1cc(Cc2cnc(N)nc2N)cc(OC)c1OC", "note": "[Trimethoprim]", "z-score of subpopulation abundance": 0.44}, {"smiles": "O=C(O[C@H]1CN2CCC1CC2)N1CCc2ccccc2[C@@H]1c1ccccc1", "note": "[Solifenacin succinate]", "z-score of subpopulation abundance": -0.16}, {"smiles": "CC1(C)S[C@@H]2[C@H](NC(=O)Cc3ccccc3)C(=O)N2[C@H]1C(=O)O", "note": "[Benzathine penicilline]", "z-score of subpopulation abundance": -0.58}, {"smiles": "N#C/C(=C1/SC[C@@H](c2ccc(Cl)cc2Cl)S1)n1ccnc1", "note": "[Luliconazole]", "z-score of subpopulation abundance": -1.35}, {"smiles": "Cc1ccc(Sc2ccccc2N2CCNCC2)c(C)c1", "z-score of subpopulation abundance": -0.27}, {"smiles": "CC(C)Cc1ccc(C(C)C(=O)O)cc1", "note": "(stereo not given) [Ibuprofen Lysine]", "z-score of subpopulation abundance": -0.17}, {"smiles": "CCN1CCN(C(=O)N[C@@H](C(=O)N[C@@H]2C(=O)N3[C@@H]2SC(C)(C)[C@@H]3C(=O)O)c2ccccc2)C(=O)C1=O", "note": "[Piperacillin Sodium]", "z-score of subpopulation abundance": 1.08}, {"smiles": "CC(C(O)c1ccc(O)cc1)N1CCC(Cc2ccccc2)CC1", "note": "(stereo not given) [Ifenprodil Tartrate]", "z-score of subpopulation abundance": -0.15}, {"smiles": "CO[C@@]1(NC(=O)CSC[C@@H](N)C(=O)O)C(=O)N2C(C(=O)O)=C(CSc3nnnn3C)CS[C@@H]21", "note": "[Cefminox Sodium]", "z-score of subpopulation abundance": 1.5}, {"smiles": "CCn1cc(C(=O)O)c(=O)c2cc(F)c(N3CCNCC3)nc21", "note": "[Enoxacin]", "z-score of subpopulation abundance": 1.22}, {"smiles": "CCCN1CCCC[C@H]1C(=O)Nc1c(C)cccc1C", "note": "[Ropivacaine]", "z-score of subpopulation abundance": -0.8}, {"smiles": "COc1ccc2[nH]c([S@@+]([O-])Cc3ncc(C)c(OC)c3C)nc2c1", "note": "[NEXIUM (esomeprazole magnesium)]", "z-score of subpopulation abundance": 1.11}, {"smiles": "CCC(=O)NS(=O)(=O)c1ccc(-c2c(-c3ccccc3)noc2C)cc1", "note": "[Parecoxib Sodium]", "z-score of subpopulation abundance": 0.68}, {"smiles": "O=c1cc(-c2ccc(O)c(O)c2)oc2cc(O)cc(O)c12", "note": "[Luteolin]", "z-score of subpopulation abundance": 1.23}, {"smiles": "Cc1nc2n(c(=O)c1CCN1CCC(c3noc4cc(F)ccc34)CC1)CCCC2O", "note": "(stereo not given) [Paliperidone]", "z-score of subpopulation abundance": -0.99}, {"smiles": "CCCOc1ccc(C(=O)OCCN(CC)CC)cc1N", "note": "[Proparacaine HCl]", "z-score of subpopulation abundance": 0.26}, {"smiles": "CCN1CC(CCN2CCOCC2)C(c2ccccc2)(c2ccccc2)C1=O", "note": "(stereo not given) [Doxapram HCl]", "z-score of subpopulation abundance": -1.14}, {"smiles": "Clc1ccc2c(N3CCN(CCCN4CCN(c5ccnc6cc(Cl)ccc56)CC4)CC3)ccnc2c1", "note": "[Piperaquine phosphate]", "z-score of subpopulation abundance": 0.02}, {"smiles": "CC(NCCC(c1ccccc1)c1ccccc1)c1ccccc1", "note": "(stereo not given) [Fendiline hydrochloride]", "z-score of subpopulation abundance": 0.03}, {"smiles": "CCN[C@@H]1C[C@H](N)[C@@H](O[C@H]2OC(CN)=CC[C@H]2N)[C@H](O)[C@H]1O[C@H]1OC[C@](C)(O)[C@H](NC)[C@H]1O", "note": "[Netilmicin Sulfate]", "z-score of subpopulation abundance": -0.06}, {"smiles": "CCCCCCCCCC(=O)N[C@@H](Cc1c[nH]c2ccccc12)C(=O)N[C@H](CC(N)=O)C(=O)N[C@@H](CC(=O)O)C(=O)N[C@@H]1C(=O)NCC(=O)N[C@@H](CCCN)C(=O)N[C@@H](CC(=O)O)C(=O)N[C@H](C)C(=O)N[C@@H](CC(=O)O)C(=O)NCC(=O)N[C@H](CO)C(=O)N[C@@H]([C@H](C)CC(=O)O)C(=O)N[C@@H](CC(=O)c2ccccc2N)C(=O)O[C@@H]1C", "note": "[Daptomycin]", "z-score of subpopulation abundance": 0.51}, {"smiles": "Clc1ccc(COC(Cn2ccnc2)c2ccc(Cl)cc2Cl)cc1", "note": "(stereo not given) [Econazole nitrate]", "z-score of subpopulation abundance": -3.48}, {"smiles": "C[N+](C)(C)CCO.[Cl-]", "note": "[Choline Chloride]", "z-score of subpopulation abundance": -0.08}, {"smiles": "CCOc1ccc(NC(C)=O)cc1", "note": "[Phenacetin]", "z-score of subpopulation abundance": -0.65}, {"smiles": "O=C(O)c1ccccc1O", "note": "[Salicylic acid]", "z-score of subpopulation abundance": -0.26}, {"smiles": "COc1cccc(CCc2ccccc2OCC(CN(C)C)OC(=O)CCC(=O)O)c1", "note": "(stereo not given) [Sarpogrelate hydrochloride]", "z-score of subpopulation abundance": -0.31}, {"smiles": "CO/N=C(\\C(=O)N[C@@H]1C(=O)N2C(C(=O)O)=C(CSc3nc(=O)c(O)nn3C)CS[C@H]12)c1csc(N)n1", "note": "[Ceftriaxone Sodium Trihydrate]", "z-score of subpopulation abundance": 2.07}, {"smiles": "COCCCOc1ccnc(C[S+]([O-])c2nc3ccccc3[nH]2)c1C", "note": "(stereo not given) [Rebeprazole sodium]", "z-score of subpopulation abundance": -0.68}, {"smiles": "Cc1nnc(SCC2=C(C(=O)O)N3C(=O)[C@@H](NC(=O)Cn4cc(Cl)c(=O)c(Cl)c4)[C@H]3SC2)s1", "note": "[Cefazedone]", "z-score of subpopulation abundance": -0.83}, {"smiles": "COc1ccc(NS(=O)(=O)c2ccc(N)cc2)nn1", "note": "[Sulfamethoxypyridazine]", "z-score of subpopulation abundance": -0.07}, {"smiles": "O=C(c1ccccc1)c1ccc2n1CCC2C(=O)O", "note": "(stereo not given) [Ketorolac]", "z-score of subpopulation abundance": -0.04}, {"smiles": "COc1ccc(C(C)=O)c(O)c1", "note": "[Paeonol]", "z-score of subpopulation abundance": 0.17}, {"smiles": "CCn1cc(C(=O)O)c(=O)c2cnc(N3CCNCC3)nc21", "note": "[Pipemidic acid]", "z-score of subpopulation abundance": -0.32}, {"smiles": "CCCNC(C)C(=O)Nc1ccccc1C", "note": "(stereo not given) [Prilocaine hydrochloride]", "z-score of subpopulation abundance": 0.41}, {"smiles": "CC(C)n1c(/C=C/C(O)CC(O)CC(=O)O)c(-c2ccc(F)cc2)c2ccccc21", "note": "(stereo not given) [Fluvastatin Sodium]", "z-score of subpopulation abundance": -1.3}, {"smiles": "CCCN(CCC)CCc1cccc2c1CC(=O)N2", "note": "[Ropinirole HCl]", "z-score of subpopulation abundance": 1.95}, {"smiles": "CC1(C)S[C@@H]2[C@H](NC(=O)COc3ccccc3)C(=O)N2[C@H]1C(=O)O", "note": "[Penicillin V potassium salt]", "z-score of subpopulation abundance": -1.58}, {"smiles": "COc1cc2c(cc1OC)[C@@H]1Cc3ccc(OC)c(OC)c3CN1CC2", "note": "[Rotundine]", "z-score of subpopulation abundance": -0.28}]}]}
